Results reported in PubChem BioAssay (NCATS).
Values joined by “and” are separate entries in the source; they are usually repeats but may differ in a detail not shown here. Equal values may be shown once. A number with no mark means an inactive call. Inconclusive results are not listed. A call without a number means that no potency is given here. Active and inactive are the calls of the source. The call rests on the fitted dose curve; in most records, active means well fitted curve in the direction sought with a large enough effect; inconclusive means small, poorly fitted or top-dose-only effect, or another doubt; inactive means no such curve, though single readings can be large; an effect the other way counts as inactive or inconclusive.

Assays:
[1] = molecular target: Arylsulfatase A (Homo sapiens) (UniProt P15289); experiment: qHTS screen for enhancers of Arylsulfatase A (ASA1): LOPAC Validation Assay (AID 720538); conditions: outcome: dose series up to 57.5 µM
Procedure, shortened: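 Enhancer assay in patient-derived MLD fibroblasts carrying ASA-I179S: 48 h compound exposure at 37 C, then 14 h room-temperature pNCS turnover (0.5 mM final) in lysis buffer. Read by fluorescence at 525/598 nm after NaOH stop.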

[2] = qHTS for compounds that reverse cellular toxicity of Amyloid beta (A-beta) peptide in yeast: LOPAC Validation Assay (AID 720559)
Procedure, shortened: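 Rescue of A-beta toxicity was scored as yeast growth by 600 nm absorbance after 48 hr at 30 C with compound. Normalization used DMSO (negative) and equimolar ferric chloride plus clioquinol (positive).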

[3] = qHTS for Activators of Parkin Expression: LOPAC Validation Assay (NLuc Reporter) (AID 720572)
Procedure, shortened: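 Neuronal cells with a Parkin promoter-driven FLuc/NLuc coincidence reporter were treated 24 h at 37 C in 7-point dose response (LOPAC). NLuc luminescence read after FLuc; signals normalized to DMSO and positive control (100%).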

[4] = qHTS for Activators of Parkin Expression: LOPAC Validation Assay (FLuc Reporter) (AID 720573)
Procedure, shortened: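 FLuc signal from Parkin-promoter coincidence reporter neuronal cells, normalized to DMSO and positive control (100%). Cells (1,500/well) pre-incubated 24 h, then exposed to LOPAC compounds in 7-point dose response for 24 h at 37 C, 5% CO2.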

[5] = molecular target: T1, Hexokinase-4 (Homo sapiens) + Glucokinase regulatory protein (Homo sapiens) (UniProt P35557+Q14397); experiment: qHTS assay for inhibitors of recombinant human GCK-GKRP interaction: Diaphorase-coupled assay (AID 743205)
Procedure, shortened: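 A kinetic fluorescence read (Ex 525/Em 590 nm, every minute for 30 minutes) tracked resorufin from a G6PDH-diaphorase coupled GCK reaction. It contained 10 nM GST-GCK, 10 nM FLAG-GKRP, 5 mM glucose, 0.4 mM ATP in Hepes pH 7.6. Normalized to with/without-enzyme DMSO controls.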

[6] = molecular target: T1, Hexokinase-4 (Homo sapiens) + Glucokinase regulatory protein (Homo sapiens); experiment: qHTS assay for inhibitors of recombinant human GCK-GKRP interaction: ADP-Glo assay (AID 743206)
Procedure, shortened: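 GST-GCK and FLAG-GKRP (15 nM each in the dispensed mix, with 2 uM S6P) react with 0.4 mM ATP and 5 mM glucose (final) in Hepes pH 7.6 for 60 min at room temperature. ADP is measured by ADP-Glo luminescence.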

[7] = molecular target: T1, Hexokinase-4 (Homo sapiens) + Glucokinase regulatory protein (Homo sapiens); experiment: qHTS assay for inhibitors of recombinant human GCK-GKRP interaction: HTRF assay (AID 743207)
Procedure, shortened: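 After 60 min equilibration at room temperature with anti-FLAG XL665 and anti-GST antibodies, FRET ratio (665/615 nm, excitation 320 nm) was read. Proteins: GST-GCK and FLAG-GKRP, each 5 nM, plus 2 uM S6P, pH 7.1 buffer; GCK-free wells define minimum signal.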

[8] = qHTS Assay for Identifying Gametocytocidal Compounds (AID 743244); further: potency means the concentration at half of the fitted maximal effect;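 on max response: actives lower the fluorescent signal which means gametocytes are killed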; conditions: P. falciparum 3D7 stage III-V gametocytes, alamarBlue, 72 h; max response: hits give low values
Procedure, shortened: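 Late gametocytes (III–V), P. falciparum 3D7; 72 h drug, then 24 h alamarBlue; resazurin reduction read by fluorescence.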

T1 sequence (P35557 whole entry, looked up): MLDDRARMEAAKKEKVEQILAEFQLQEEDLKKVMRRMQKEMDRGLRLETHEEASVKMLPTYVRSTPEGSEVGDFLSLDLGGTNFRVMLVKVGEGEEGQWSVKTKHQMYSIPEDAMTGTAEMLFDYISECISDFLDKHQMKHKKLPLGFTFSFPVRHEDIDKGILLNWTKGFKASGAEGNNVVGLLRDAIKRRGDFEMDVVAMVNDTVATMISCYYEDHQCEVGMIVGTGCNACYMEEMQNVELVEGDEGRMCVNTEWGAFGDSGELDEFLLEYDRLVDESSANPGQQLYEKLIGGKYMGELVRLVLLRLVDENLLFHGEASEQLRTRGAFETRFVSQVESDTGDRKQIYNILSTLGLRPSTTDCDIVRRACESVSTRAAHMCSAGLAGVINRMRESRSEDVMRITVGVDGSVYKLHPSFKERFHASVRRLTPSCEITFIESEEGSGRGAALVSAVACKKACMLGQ
T1 sequence (Q14397 whole entry, looked up): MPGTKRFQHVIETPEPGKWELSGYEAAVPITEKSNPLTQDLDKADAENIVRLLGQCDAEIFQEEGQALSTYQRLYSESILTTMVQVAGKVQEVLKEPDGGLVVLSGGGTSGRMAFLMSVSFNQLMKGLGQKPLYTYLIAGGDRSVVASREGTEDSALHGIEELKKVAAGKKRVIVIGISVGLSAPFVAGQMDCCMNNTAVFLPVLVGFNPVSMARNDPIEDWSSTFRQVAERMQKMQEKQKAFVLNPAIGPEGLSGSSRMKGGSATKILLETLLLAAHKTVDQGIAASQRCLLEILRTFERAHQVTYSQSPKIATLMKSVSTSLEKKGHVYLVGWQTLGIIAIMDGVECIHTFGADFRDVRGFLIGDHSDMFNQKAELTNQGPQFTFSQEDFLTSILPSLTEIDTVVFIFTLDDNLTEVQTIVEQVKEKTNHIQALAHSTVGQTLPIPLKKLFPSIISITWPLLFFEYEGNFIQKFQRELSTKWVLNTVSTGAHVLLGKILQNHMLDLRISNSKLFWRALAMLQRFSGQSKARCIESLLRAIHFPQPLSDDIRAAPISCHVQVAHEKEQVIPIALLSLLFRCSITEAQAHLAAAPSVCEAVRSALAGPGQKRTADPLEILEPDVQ
Sequence of Arylsulfatase A (Homo sapiens) (P15289 whole entry, looked up): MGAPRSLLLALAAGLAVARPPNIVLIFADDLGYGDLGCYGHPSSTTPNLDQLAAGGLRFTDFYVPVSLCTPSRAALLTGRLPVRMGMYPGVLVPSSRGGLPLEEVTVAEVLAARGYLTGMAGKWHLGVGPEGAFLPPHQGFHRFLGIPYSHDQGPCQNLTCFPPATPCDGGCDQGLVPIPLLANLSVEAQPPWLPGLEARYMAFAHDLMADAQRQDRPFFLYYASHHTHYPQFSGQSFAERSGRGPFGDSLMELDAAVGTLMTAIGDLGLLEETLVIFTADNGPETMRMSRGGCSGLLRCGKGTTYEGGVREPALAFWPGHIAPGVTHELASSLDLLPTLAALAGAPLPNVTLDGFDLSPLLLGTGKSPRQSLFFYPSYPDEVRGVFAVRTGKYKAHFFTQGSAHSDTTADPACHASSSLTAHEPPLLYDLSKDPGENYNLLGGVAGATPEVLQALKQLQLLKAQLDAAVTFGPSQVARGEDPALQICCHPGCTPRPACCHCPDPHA

| Structure (SMILES) | outcome [1] | outcome [2] | Potency [3] | Potency [4] | outcome [5] | outcome [6] | outcome [7] | max response [8] | Potency [8] |
| --- | --- | --- | --- | --- | --- | --- | --- | --- | --- |
| O=C(NCCN1CCOCC1)c1ccc(Cl)cc1 | inactive | inactive | inactive | inactive | inactive | inactive | inactive | -4.13% and 9.69% and 29.4% |  |
| Clc1ccc(C(c2ccc(Cl)cc2)n2cc[n+](CC(OCc3ccc(Cl)cc3Cl)c3ccc(Cl)cc3Cl)c2)cc1 (centres undefined) | inactive | inactive | inactive | inactive | inactive | inactive |  |  |  |
| CCCCCN(C)CCC(O)(P(=O)(O)O)P(=O)(O)O | inactive | inactive | inactive | inactive | inactive | inactive | inactive |  |  |
| CCc1ccc(OCc2ccccc2C(=O)Nc2ccc3nc(C)cc(N)c3c2)cc1 |  |  |  |  |  |  |  |  | 8.33 µM (active) |
| CCN(CC)C(=O)c1ccc(O)c(OC)c1 | inactive; inhibitor; fitted 6.012 uM | inactive | inactive | inactive | inactive | inactive | inactive | 14.2% and 0.626% and 4.97% |  |
| CC(=O)CCCCn1c(=O)c2c(ncn2C)n(C)c1=O |  | inactive | inactive | inactive | inactive | inactive | inactive | -1.45% and 1.03% |  |
| Clc1ccc(Cn2c(CN3CCCC3)nc3ccccc32)cc1 | inactive; inhibitor; fitted 0.0054 uM | inactive | inactive | inactive | inactive | inactive | inactive |  |  |
| O=C1NCC2(CCN(CCc3ccccc3)CC2)O1 | inactive | inactive | inactive | inactive | inactive | inactive | inactive | 1.69% and 18.3% |  |
| CCN(CC)CCNC(=O)c1ccc(N)cc1 | inactive | inactive | inactive | inactive | inactive | inactive | inactive | 34.9% |  |
| COc1ccccc1N1CCN(CCCNc2cc(=O)n(C)c(=O)n2C)CC1 | inactive | inactive | inactive | inactive | inactive | inactive | inactive | 9.05% and -4.71% and 2.95% |  |
| CC(C(=O)O)c1ccc(-c2ccccc2)c(F)c1 (centres undefined) |  |  |  |  |  |  |  | 6.81% |  |
| NCCS | inactive | inactive | inactive | inactive | inactive | inactive | inactive | -3.42% and 10.4% and 19.2% |  |
| NC(N)=Nc1nc(CSCC/C(N)=N/S(N)(=O)=O)cs1 | inactive | inactive | inactive | inactive | inactive | inactive | inactive | 5.05% and 9.64% |  |
| Cc1cnc(C(=O)O)c[n+]1[O-] |  |  |  |  |  |  |  | 8.17% and 2.06% and -4.26% |  |
| Cc1cccc(C)c1OCC(C)N (centres undefined) | inactive | inactive | inactive | inactive | inactive | inactive | inactive | 9.33% and -4.15% and 13.1% |  |
| CC(C)NCC(O)COc1cccc2[nH]ccc12 (centres undefined) | inactive | inactive | inactive |  |  |  |  | 5.47% and 6.31% |  |
| O=C(O)CCc1nc(-c2ccccc2)c(-c2ccccc2)o1 | inactive | inactive |  | inactive |  |  |  | 14.6% and 5.09% |  |
| OC[C@@H](O)[C@H](O)[C@H](O)[C@@H](O)CO |  |  |  |  |  |  |  | 1.74% and -2.1% |  |
| CC(=O)Oc1cc2c(s1)CCN(C(C(=O)C1CC1)c1ccccc1F)C2 (centres undefined) |  |  |  |  |  |  |  | 3.57% |  |
| CC1(C)CCC2=C(O1)c1ccccc1C(=O)C2=O | inactive | inactive | inactive | inactive | inactive | inactive |  |  | 2.82 µM (active) |
| CCN(CC)CCOC(=O)c1ccc(N)cc1 | inactive | inactive | inactive | inactive | inactive | inactive | inactive | 17.2% and 7.74% |  |
